# Test results: PubChem BioAssay AID1159580 (chemical genetic matrix, 2015)
# Out of some 5,500 compounds screened, about 2,000 (36%) were called active. Another 18% or so got no clear call; they are omitted. This is one part of the list. A number with no mark means an inactive call. No stated cut-off is given here; in the data, active means normalized growth mostly below about 0.91 (no sharp cut-off); inconclusive means no clear call, values can overlap the other calls; inactive means mostly above about 0.92.
# Assay: chemical genetic growth profiling, strain panel (AID 1159580);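 further: tested at 20 µM; growth read once vehicle control cultures reached saturation at 30 °C; 1 = growth at the plate median or of vehicle wells; lower values mean less growth of the strain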
# Conditions: growth OD
smiles,measurement,setting,value
COc1ccc(C(=O)c2ccccc2O)c(O)c1,normalized growth,"S. cerevisiae deletion strains, locus YJR066W, strain TOR1, hits give low values",0.901
same,normalized growth,"S. cerevisiae deletion strains, locus YKL009W, strain mrt4, hits give low values",0.895
same,normalized growth,"S. cerevisiae deletion strains, locus YKL068W, hits give low values",0.944
same,normalized growth,"S. cerevisiae deletion strains, locus YKL085W, strain MDH1 (second series), hits give low values",0.905 (active)
same,normalized growth,"S. cerevisiae deletion strains, locus YKL085W, strain MDH1, hits give low values",0.905 (active)
same,normalized growth,"S. cerevisiae deletion strains, locus YKL160W, strain elf1, hits give low values",0.896 (active)
same,normalized growth,"S. cerevisiae deletion strains, locus YKL190W, strain CNB1, hits give low values",0.963
same,normalized growth,"S. cerevisiae deletion strains, locus YKR001C, strain vps1, hits give low values",0.71 (active)
same,normalized growth,"S. cerevisiae deletion strains, locus YKR026C, strain gcn3, hits give low values",0.894 (active)
same,normalized growth,"S. cerevisiae deletion strains, locus YKR091W, strain srl3, hits give low values",0.901 (active)
same,normalized growth,"S. cerevisiae deletion strains, locus YLL001W, strain dnm1, hits give low values",0.92
same,normalized growth,"S. cerevisiae deletion strains, locus YLL026W, hits give low values",0.88 (active)
same,normalized growth,"S. cerevisiae deletion strains, locus YLL041C, strain sdh2, hits give low values",0.885 (active)
same,normalized growth,"S. cerevisiae deletion strains, locus YLR027C, strain aat2, hits give low values",0.875 (active)
same,normalized growth,"S. cerevisiae deletion strains, locus YLR039C, strain RIC1, hits give low values",0.63 (active)
same,normalized growth,"S. cerevisiae deletion strains, locus YLR058C, strain SHM2, hits give low values",0.919
same,normalized growth,"S. cerevisiae deletion strains, locus YLR102C, strain apc9, hits give low values",0.948
same,normalized growth,"S. cerevisiae deletion strains, locus YLR113W, strain HOG1, hits give low values",0.907
same,normalized growth,"S. cerevisiae deletion strains, locus YLR221C, strain rsa3, hits give low values",0.891 (active)
same,normalized growth,"S. cerevisiae deletion strains, locus YLR258W, strain gsy2, hits give low values",0.869 (active)
same,normalized growth,"S. cerevisiae deletion strains, locus YLR262C, strain YPT6 (second series), hits give low values",0.46 (active)
same,normalized growth,"S. cerevisiae deletion strains, locus YLR262C, strain YPT6, hits give low values",0.562 (active)
same,normalized growth,"S. cerevisiae deletion strains, locus YLR268W, strain sec22, hits give low values",0.938
same,normalized growth,"S. cerevisiae deletion strains, locus YLR320W, strain mms22, hits give low values",0.717 (active)
same,normalized growth,"S. cerevisiae deletion strains, locus YLR330W, strain CHS5, hits give low values",0.923
same,normalized growth,"S. cerevisiae deletion strains, locus YLR342W, strain FKS1 (second series), hits give low values",0.838
same,normalized growth,"S. cerevisiae deletion strains, locus YLR342W, strain FKS1, hits give low values",0.872 (active)
same,normalized growth,"S. cerevisiae deletion strains, locus YLR357W, strain rsc2, hits give low values",0.986
same,normalized growth,"S. cerevisiae deletion strains, locus YLR370C, strain arc18, hits give low values",0.841 (active)
same,normalized growth,"S. cerevisiae deletion strains, locus YLR371W, strain rom2, hits give low values",0.91
same,normalized growth,"S. cerevisiae deletion strains, locus YLR384C, strain iki3, hits give low values",0.89 (active)
same,normalized growth,"S. cerevisiae deletion strains, locus YLR418C, strain cdc73, hits give low values",0.821 (active)
same,normalized growth,"S. cerevisiae deletion strains, locus YML016C, strain PPZ1, hits give low values",0.93
same,normalized growth,"S. cerevisiae deletion strains, locus YML032C, strain rad52, hits give low values",0.923
same,normalized growth,"S. cerevisiae deletion strains, locus YML120C, strain ndi1, hits give low values",0.878 (active)
same,normalized growth,"S. cerevisiae deletion strains, locus YML124C, strain tub3, hits give low values",0.925 (active)
same,normalized growth,"S. cerevisiae deletion strains, locus YMR058W, strain fet3, hits give low values",0.824 (active)
same,normalized growth,"S. cerevisiae deletion strains, locus YMR078C, strain ctf18, hits give low values",0.913
same,normalized growth,"S. cerevisiae deletion strains, locus YMR125W, strain sto1, hits give low values",0.915
same,normalized growth,"S. cerevisiae deletion strains, locus YMR129W, hits give low values",0.888 (active)
same,normalized growth,"S. cerevisiae deletion strains, locus YMR205C, strain PFK2, hits give low values",0.803 (active)
same,normalized growth,"S. cerevisiae deletion strains, locus YMR223W, strain ubp8, hits give low values",0.873 (active)
same,normalized growth,"S. cerevisiae deletion strains, locus YMR231W, strain pep5, hits give low values",0.895 (active)
same,normalized growth,"S. cerevisiae deletion strains, locus YMR263W, strain SAP30, hits give low values",0.903
same,normalized growth,"S. cerevisiae deletion strains, locus YMR307W, strain GAS1, hits give low values",0.852
same,normalized growth,"S. cerevisiae deletion strains, locus YNL067W, strain RPL9B, hits give low values",0.892
same,normalized growth,"S. cerevisiae deletion strains, locus YNL071W, strain lat1, hits give low values",0.75 (active)
same,normalized growth,"S. cerevisiae deletion strains, locus YNL128W, strain TEP1, hits give low values",0.948
same,normalized growth,"S. cerevisiae deletion strains, locus YNL183C, strain NPR1, hits give low values",0.908
same,normalized growth,"S. cerevisiae deletion strains, locus YNL209W, strain ssb2, hits give low values",0.913 (active)
same,normalized growth,"S. cerevisiae deletion strains, locus YNL233W, strain BNI4, hits give low values",0.869 (active)
same,normalized growth,"S. cerevisiae deletion strains, locus YNL248C, strain rpa49, hits give low values",0.858 (active)
same,normalized growth,"S. cerevisiae deletion strains, locus YNL250W, strain rad50, hits give low values",0.951
same,normalized growth,"S. cerevisiae deletion strains, locus YNL271C, strain bni1, hits give low values",0.91 (active)
same,normalized growth,"S. cerevisiae deletion strains, locus YNL298W, strain CLA4, hits give low values",0.899 (active)
same,normalized growth,"S. cerevisiae deletion strains, locus YNL307C, strain MCK1, hits give low values",0.874 (active)
same,normalized growth,"S. cerevisiae deletion strains, locus YNL322C, strain KRE1 (second series), hits give low values",0.888 (active)
same,normalized growth,"S. cerevisiae deletion strains, locus YNL322C, strain KRE1, hits give low values",0.983
same,normalized growth,"S. cerevisiae deletion strains, locus YNR049C, strain mso1, hits give low values",0.889 (active)
same,normalized growth,"S. cerevisiae deletion strains, locus YNR052C, strain pop2, hits give low values",0.96
same,normalized growth,"S. cerevisiae deletion strains, locus YOL006C, strain TOP1, hits give low values",0.564
same,normalized growth,"S. cerevisiae deletion strains, locus YOL012C, strain htz1",1.21
same,normalized growth,"S. cerevisiae deletion strains, locus YOL147C, strain pex11, hits give low values",0.924 (active)
same,normalized growth,"S. cerevisiae deletion strains, locus YOR001W, strain rrp6, hits give low values",0.794 (active)
same,normalized growth,"S. cerevisiae deletion strains, locus YOR061W, strain CKA2, hits give low values",0.945
same,normalized growth,"S. cerevisiae deletion strains, locus YOR069W, strain VPS5, hits give low values",0.955
same,normalized growth,"S. cerevisiae deletion strains, locus YOR070C, strain gyp1, hits give low values",0.913 (active)
same,normalized growth,"S. cerevisiae deletion strains, locus YOR080W, strain dia2, hits give low values",0.919
same,normalized growth,"S. cerevisiae deletion strains, locus YOR083W, strain WHI5, hits give low values",0.884 (active)
same,normalized growth,"S. cerevisiae deletion strains, locus YOR106W, strain vam3, hits give low values",0.866 (active)
same,normalized growth,"S. cerevisiae deletion strains, locus YOR136W, strain idh2, hits give low values",0.961
same,normalized growth,"S. cerevisiae deletion strains, locus YOR144C, strain elg1, hits give low values",0.938
same,normalized growth,"S. cerevisiae deletion strains, locus YOR184W, strain ser1, hits give low values",0.754 (active)
same,normalized growth,"S. cerevisiae deletion strains, locus YOR231W, strain MKK1, hits give low values",0.958
same,normalized growth,"S. cerevisiae deletion strains, locus YOR265W, strain rbl2, hits give low values",0.891 (active)
same,normalized growth,"S. cerevisiae deletion strains, locus YOR270C, strain vph1, hits give low values",0.469 (active)
same,normalized growth,"S. cerevisiae deletion strains, locus YOR290C, strain snf2, hits give low values",0.803 (active)
same,normalized growth,"S. cerevisiae deletion strains, locus YOR316C, strain cot1, hits give low values",0.936
same,normalized growth,"S. cerevisiae deletion strains, locus YPL051W, strain arl3, hits give low values",0.729 (active)
same,normalized growth,"S. cerevisiae deletion strains, locus YPL055C, strain LGE1, hits give low values",0.9
same,normalized growth,"S. cerevisiae deletion strains, locus YPL078C, strain atp4, hits give low values",0.79 (active)
same,normalized growth,"S. cerevisiae deletion strains, locus YPL106C, strain sse1, hits give low values",0.935
same,normalized growth,"S. cerevisiae deletion strains, locus YPL240C, strain hsp82, hits give low values",0.901 (active)
same,normalized growth,"S. cerevisiae deletion strains, locus YPL241C, strain CIN2, hits give low values",0.972
same,normalized growth,"S. cerevisiae deletion strains, locus YPL256C, strain CLN2, hits give low values",0.918
same,normalized growth,"S. cerevisiae deletion strains, locus YPR119W, strain clb2, hits give low values",0.931
same,normalized growth,"S. cerevisiae deletion strains, locus YPR141C, strain kar3, hits give low values",0.905 (active)
same,normalized growth,"S. cerevisiae deletion strains, locus YPR163C, strain tif3, hits give low values",0.968
same,normalized growth,"S. cerevisiae deletion strains, locus YPR167C, strain met16, hits give low values",0.925
same,normalized growth,"S. cerevisiae deletion strains, strain wtn01, hits give low values",0.891 (active)
same,normalized growth,"S. cerevisiae strains, strain wild type, hits give low values",0.951
